Results: publication PMC4336329 (PLoS ONE, 2015)
The campaign covered roughly 310,000 compounds. About 14,000 (4.5%) showed an effect of 50% or more. Effects have a minus sign here. The sample as a whole holds a higher share of strong results than the screen did.

biological target: human ether-à-go-go-related gene (hERG) potassium channel (human, UniProt Q12809); experiment: primary screen, population patch clamp on CHO cells stably expressing hERG; higher = less effect of the substance
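Also: peak tail current of the secondary pulse compared with the same well before compound.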

human ether-à-go-go-related gene (hERG) potassium channel, sequence (Q12809 whole entry, looked up): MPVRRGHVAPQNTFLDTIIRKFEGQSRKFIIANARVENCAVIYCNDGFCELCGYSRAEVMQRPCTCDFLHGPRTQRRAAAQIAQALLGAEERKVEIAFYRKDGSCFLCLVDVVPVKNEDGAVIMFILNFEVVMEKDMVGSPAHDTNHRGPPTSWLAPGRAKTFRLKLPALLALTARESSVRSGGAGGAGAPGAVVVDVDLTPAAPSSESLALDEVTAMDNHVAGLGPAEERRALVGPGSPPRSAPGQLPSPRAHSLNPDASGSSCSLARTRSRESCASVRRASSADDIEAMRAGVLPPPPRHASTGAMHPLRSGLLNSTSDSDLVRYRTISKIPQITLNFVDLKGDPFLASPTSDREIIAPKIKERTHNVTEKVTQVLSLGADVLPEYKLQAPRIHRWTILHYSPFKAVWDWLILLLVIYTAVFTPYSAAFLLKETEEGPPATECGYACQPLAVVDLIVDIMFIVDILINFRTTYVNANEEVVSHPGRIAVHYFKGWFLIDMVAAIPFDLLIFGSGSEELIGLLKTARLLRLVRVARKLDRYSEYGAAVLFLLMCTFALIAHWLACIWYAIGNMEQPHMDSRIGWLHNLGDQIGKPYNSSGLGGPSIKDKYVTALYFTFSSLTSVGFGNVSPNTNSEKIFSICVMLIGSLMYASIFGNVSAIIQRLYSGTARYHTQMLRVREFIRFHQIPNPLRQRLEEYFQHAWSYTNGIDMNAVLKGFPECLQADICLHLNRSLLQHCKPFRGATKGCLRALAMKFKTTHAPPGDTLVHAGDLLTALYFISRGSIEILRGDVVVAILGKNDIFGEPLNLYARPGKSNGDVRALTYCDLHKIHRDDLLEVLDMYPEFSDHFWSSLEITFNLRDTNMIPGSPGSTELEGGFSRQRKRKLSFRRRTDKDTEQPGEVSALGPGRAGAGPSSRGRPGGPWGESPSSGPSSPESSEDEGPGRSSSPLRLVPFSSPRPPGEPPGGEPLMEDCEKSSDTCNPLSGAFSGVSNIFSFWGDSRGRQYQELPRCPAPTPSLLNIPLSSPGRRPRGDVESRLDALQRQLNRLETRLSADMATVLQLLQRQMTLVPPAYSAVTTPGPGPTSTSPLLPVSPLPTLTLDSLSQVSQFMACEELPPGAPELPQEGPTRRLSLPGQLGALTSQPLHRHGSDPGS

SMILES	hERG current change (%, negative = inhibition) at 10uM
C=CCn1cc(C(=O)NCCN(CC)CC)c(=O)c2cc(S(=O)(=O)N3CCCCCC3)ccc21	-71.6%
Cc1cccc(CSc2ccc3nnc(-c4cccnc4)n3n2)c1	-66.5%
Cn1c(=O)c2c(nc(CN3CCc4ccccc4C3)n2Cc2ccc(F)cc2)n(C)c1=O	-26.5%
CN(C)CCN(C(=O)CCS(=O)(=O)c1ccccc1)c1nc2c(F)cccc2s1	13.6%
CC1CN(CCCOc2ccc([N+](=O)[O-])cc2)CC(C)O1.O=C(O)C(=O)O (centres unmarked)	-71.6%
COc1ccc(CC(=O)NCC2CCCN(Cc3ccc(F)cc3F)C2)cc1 (centres unmarked)	-17.5%
CCCCN(CCCNC(=O)c1ccc(CS(=O)(=O)c2ccc(OC)cc2)o1)Cc1ccccc1	-67.4%
COC(=O)c1nn(-c2ccccc2)c(Cl)c1/C=N/OCc1ccc(Cl)cc1Cl	20.6%
COC(=O)C1=C(c2ccc(C(C)=O)cc2)C[C@@H]2CC[C@H]1N2C(=O)N1CCCCC1	-16.9%
Cc1cc(CNC(=O)CC2C(=O)NCCN2Cc2ccc(-c3ccccc3)cc2)nn1C (centres unmarked)	-4.68%
CCN(CC)S(=O)(=O)c1ccc(N2Cc3ccccc3C2=N)cc1	-40.5%
N#Cc1nc(-c2ccc(F)cc2)oc1N1CCCCC1	8.29%
COc1ccc(C2N=C(Nc3ccc(C)cc3)Nc3nc(C)cc(=O)n32)cc1 (centres unmarked)	1.81%
CC(=O)Nc1ccc(NC(=O)CSc2ccc(-c3ccco3)nn2)cc1	-2.54%
CCN(CC)c1ccc(/C=N/NC(=O)CNC(=O)c2ccc3c(c2)OCCO3)cc1	-5.14%
c1ccc(CSCc2cn3ccsc3n2)cc1	-4.45%
O=C(O)CN=C1CC(c2ccccc2)CC(=O)/C1=C(/O)CCCN1C(=O)c2ccccc2C1=O (centres unmarked)	1.09%
O=C(Nc1ccccc1-c1nc2ccccc2s1)C1=COCCO1	0.377%
CC(Oc1ccccc1)C(=O)N(CCC1=CCCCC1)c1c(N)n(Cc2ccccc2)c(=O)[nH]c1=O (centres unmarked)	-48.6%
Cc1cccn2c(CN3CCCN(C=O)CC3)c(C(=O)N(C)CCc3ccccc3)nc12	26.6%
COc1ccc(CCNC/C=C/c2ccccc2)cc1.Cl	-51.4%
Oc1c(Cl)cc(Cl)cc1/C=N/c1nccs1	-11.8%
Cc1ccc(S(=O)(=O)N2CCC(C(=O)N3CCN(c4ccccn4)CC3)CC2)cc1	-19.4%
COc1ccc(-c2[nH]ncc2CN2CCC(OCc3ccccc3)CC2)c(F)c1	-80.7%
CN(C)CCCN(C(=O)c1ccc(S(=O)(=O)N(C)C2CCCCC2)cc1)c1nc2ccc(F)cc2s1.Cl	-71.9%
COc1ccc(N2CCN(C(=O)c3nc4nc(C)cc(C)n4n3)CC2)cc1	9.69%
O=C(COC(=O)c1nsc(Cl)c1Cl)NC1CCCCC1	17.1%

SMILES	hERG current change (%, negative = inhibition) at 10uM
O=C(NC1CCCc2ccccc21)c1ccccc1 (centres unmarked)	3.92%
CC1CCC(C(C)C)C(OCC(O)CNC(C)c2ccccc2)C1.Cl (centres unmarked)	0.875%
O=C(O)c1ccccc1-c1ccccc1C(=O)Nc1ccc2c(c1)[nH]c(=O)c1ccccc12	24.5%
COc1ccc(C(=O)N2CCN(c3ccc(C)cc3C)CC2)cc1OC	-68.5%
Cc1cc(C)c(OCC(=O)Nc2cccc(NC(=O)c3ccco3)c2)c(Br)c1	1.79%
COc1ccc(CCNC(=O)C2CCN(Cc3nc(-c4ccccc4F)oc3C)CC2)cc1OC	-45.4%
Cc1ccc(C(C)(C)C)c(OCCCn2ccnc2)c1.O=C(O)C(=O)O	-16.6%
COc1cc(OC)nc(NC2OC(=O)c3ccccc32)n1 (centres unmarked)	0.248%
Brc1ccc(C2Nc3cccc4cccc(c34)N2)s1	7.9%
COc1ccc(/C=C/C(=O)N2CCC(c3ccccc3)C2)cc1 (centres unmarked)	-47.4%
Cc1c(Cl)cccc1NC(=O)CSc1nc2ncc(Cl)cc2[nH]1	17.7%
Cc1cccc(N2CCN(CC(=O)Nc3ccc(-n4cnnn4)cc3)CC2)c1C	12.8%
Cc1sc2nc(SCC(=O)Nc3c(C)n(C)n(-c4ccccc4)c3=O)n(C)c(=O)c2c1C	9.4%
O=C(C1COc2ccccc2O1)N1CCN(c2ccc(F)cc2)CC1 (centres unmarked)	-40.7%
COc1cc(Cl)c(CN2CCCC(CO)(Cc3ccccc3)C2)cc1OC (centres unmarked)	-55.2%
[2H]C([2H])(CCOS(N)(=O)=O)c1ccccc1	11.1%
COCc1ccc(C(=O)N(C)CC2CCCN(CCc3ccc(OC)cc3)C2)o1 (centres unmarked)	-69.5%
Cc1cccc(/C=C2/Sc3ccc(C(=O)NCCCN4CCOCC4)cc3NC2=O)c1	-25.3%
CCC(=O)NC(c1cc(Cl)c2ccccc2c1O)C1CC1 (centres unmarked)	14.5%
CN(CC(=O)Nc1ccccc1Cl)C(=O)COC(=O)c1cc([N+](=O)[O-])ccc1N1CCOCC1	-44.4%
CCN(CC)c1ccc(/C=N/NS(=O)(=O)c2ccc(CNC(C)=O)cc2)cc1	13.2%
CCOC(=O)CCNC(=O)N1CCCC(C(=O)c2ccc3c(c2)OCO3)C1 (centres unmarked)	2.31%
CC(C(=O)OCC(=O)c1cccc([N+](=O)[O-])c1)N1C(=O)C2C3CCC(C3)C2C1=O (centres unmarked)	2.55%
COCCNC(=O)C(=O)N/N=C(\C)CC(=O)Nc1cccnc1	8.89%
O=C(CCC(=O)N1CCN(c2ccc(F)cc2)CC1)c1ccc(F)cc1	-69.4%
CC(C)Nc1ccc(Nc2ccccc2)cc1	-0.32%
